Source: PubChem BioAssay (SRMLSC)
DPM-DC inhibit = inhibitors of Streptococcus pneumoniae diphosphomevalonate decarboxylase | purified DPM-DC, PK/LDH coupled NADH fluorescence | calls only at 10 µM | hit rate 0.49% among 65,000 | AID 556;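 active = the 320 compounds with the highest percent inhibition in the single-dose primary screen, excluding strongly autofluorescent ones, cut at about 32% in these data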;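 note: kinetic rate of NADH fluorescence loss reporting ADP formed by the decarboxylase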
NADH enzymes = inhibition of NAD/NADH coupling enzymes, library profiling. coupled PK/LDH NADH assays, four targets. IC50, µM (top dose mostly 10 µM). hit rate 0.02% among 65,000. AID 774;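 active = single-dose screening hits from any of four coupled enzyme assays that gave an IC50 when retested across doses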;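 note: the DPM-DC format reads NADH fluorescence rather than 340 nm absorbance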
Spn MK inh = blocks S. pneumoniae mevalonate kinase; purified MK, PK/LDH-coupled NADH absorbance 340 nm; inhibition, % at 10 µM; hit rate 0.48% among 65,000; AID 555;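 active = ranked among the strongest by inhibition in the single 10 µM screen, a fixed top-ranked set picked for dose follow-up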
Autofluor 339 = intrinsic fluorescence of library compounds, ex339/em460 – biochemical, MLSMR library, data from DPM-DC assay, artefact control, profiling panel; compound autofluorescence, ex339/em460 nm, NADH buffer; stronger effect = higher value; 1 = no-compound wells, NADH background; fluorescence fold increase at 10 µM; hit rate 5.5% among 65,000; AID 709;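 active = at 10 µM, mean starting fluorescence two-fold or more over control wells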;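 note: signal is the first read of a kinetic run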
Spn PMK inh = S. pneumoniae PMK inhibition; AID 539; hit rate 0.49% among 65,000; purified PMK, PK/LDH-coupled NADH absorbance 340 nm; inhibition, % at 10 µM;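 active = top-ranked compounds by inhibition in the single 10 µM screen, taking a fixed number of the strongest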
Abs 340nm = compound absorbs light at 340 nm; compound absorbance at 340 nm, fold over control; fold change at 10 µM; 65,000 tested, under 10 active; AID 708;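 active = at 10 µM dose, initial 340 nm absorbance at least 2 fold that of control wells; inactive = change under 2 fold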;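 note: initial absorbance extrapolated from kinetic A340 decline of NADH oxidation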
Large screens that a line does not name were inactive. A selection: hits, their analogues and other compounds. The true share with any hit is near 6.3%.

Cc1cccc(C(=O)Nc2cc(=O)n(C)c(=O)n2C)c1	DPM-DC inhibit active
O=c1oc2ccccc2cc1-c1cn2cccnc2n1	Autofluor 339 3.6 (not shown: DPM-DC inhibit)
COc1ccccc1NC(=O)N(CCCN1CCOCC1)Cc1cc2cc3c(cc2[nH]c1=O)OCO3	Autofluor 339 3.49
NC(=O)C1CCN(c2nc(-c3ccccc3)nc3ccccc23)CC1	none
O=C(c1ccco1)N1CCN(c2ncnc3c2[nH]c2ccccc23)CC1	none
Cc1ccccc1-c1c(C)oc2cc(O)ccc2c1=O	Autofluor 339 2.2 (not shown: DPM-DC inhibit)
O=C(CN1CCN(c2nc(-c3ccc(F)cc3)cs2)CC1)Nc1ccc2c(c1)OCO2	none
COc1ccc(CN(C)CCc2ccccn2)c(OC)c1OC	Spn MK inh 68
CCOc1cccc(C(=O)Nc2cccc(-c3nnc(-c4ccc(C)cc4)o3)c2)c1	Autofluor 339 3.6 (not shown: DPM-DC inhibit)
CCOC(=O)N1CCN(c2ncnc3c2[nH]c2ccc(OC)cc23)CC1	Autofluor 339 2.5 (not shown: DPM-DC inhibit)
O=C(O)c1ccccc1NS(=O)(=O)c1ccc2c3c(cccc13)C(=O)N2	none
C=CCn1c(=O)c(C#N)cc2c(=O)n3ccccc3nc21	Autofluor 339 4.8 (not shown: DPM-DC inhibit)
Cc1ccc2nc(Nc3ccccc3)c(/C=N/O)c(=O)n2c1	none
Cc1cc(C)cc(N(CC(=O)NC2CCC(C)CC2)S(=O)(=O)c2c(C)noc2C)c1 (stereo not given)	none
CC(=C1C(=O)c2ccccc2C1=O)N1CCc2ccccc2C1	none
Cc1ccc(C2CC(C(F)(F)F)n3nc(C(=O)NCCN4CCOCC4)cc3N2)cc1 (stereo not given)	none (no result: Spn MK inh)
O=C1NC(=O)c2cc(NC(=O)C3CCCCC3)ccc21	Autofluor 339 3.6 (not shown: DPM-DC inhibit)
Cc1ccc(NC(=O)c2ccccc2O)cc1	none
O=c1oc2c(CN3CCOCC3)c(O)ccc2c2c1CCCC2	Autofluor 339 3.8 (not shown: DPM-DC inhibit)
Clc1ccccc1OCCn1ccnc1	none
C=CCc1ccccc1OCCCCN1CCCC1	Spn MK inh 45
O=C(NCCCNC(=O)c1ccccn1)c1ccccn1	Spn PMK inh 25.0
C=CCn1c(SCC(=O)c2ccccc2)nnc1-c1ccc2c(c1)OCO2	none
COc1ccc(-c2csc(NCc3ccco3)n2)cc1C	none
CC(=O)COc1cc(C)cc2oc(=O)c(C)c(C)c12	Autofluor 339 3.9 (not shown: DPM-DC inhibit)
CCOC(=O)c1[nH]c2ccc(OC)cc2c1NC(=O)CN1CCC2(CC1)OCCO2	Autofluor 339 3.9 (not shown: DPM-DC inhibit)
Cc1n[nH]c(=O)nc1NCc1ccccc1	none
COC(=O)c1[nH]c2cccc(OC)c2c1NC(=O)CCN1CCN(c2ccccc2OC)CC1	DPM-DC inhibit active, Autofluor 339 3.1
O=C(Nc1cccc2nsnc12)c1ccc2c(c1)OCCO2	none
CCOC(=O)Cc1csc2nc3sc(C)c(C)c3c(=O)n12	none
